# Measured values as given in the supplement of paper PMC10849652.
# Targets with a hit are over-represented here; the source holds about 8,800 in all. About 0.5% of all pairs of compound and target were hits. Values without a mark were called inactive.
# Compound: CS(=O)(=O)N1CCN(Cc2cc3nc(-c4cccc5[nH]ncc45)nc(N4CCOCC4)c3s2)CC1 [pictilisib]
# Test: log2 fold change, soluble protein after heating vs DMSO (PISA); higher = thermal stabilisation; K562 lysate, 10 uM; active = over 0.2 and 3.5 SD of the protein, either way, in both replicates (recomputed)
# Procedure, shortened: (§1)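 Following dounce homogenisation of K562 pellets in PBS pH 7.4 with 1 mM MgCl2, crude extract at 1 mg/mL protein was incubated for 30 min with 10 μM compound. Aliquots were then heated for 3 min over 48°C-58°C and pooled, NP-40 was added to 0.5% at 4°C, and soluble protein was recovered as the supernatant at 21,000xg for 90 min. Channel-sum-equalised TMTpro 16plex LC-MS/MS quantified this protein. Each value, from duplicates, is a log-two fold change in thermal stability relative to solvent controls.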
# Chain of UniProt P27216 (P27216 whole entry, looked up): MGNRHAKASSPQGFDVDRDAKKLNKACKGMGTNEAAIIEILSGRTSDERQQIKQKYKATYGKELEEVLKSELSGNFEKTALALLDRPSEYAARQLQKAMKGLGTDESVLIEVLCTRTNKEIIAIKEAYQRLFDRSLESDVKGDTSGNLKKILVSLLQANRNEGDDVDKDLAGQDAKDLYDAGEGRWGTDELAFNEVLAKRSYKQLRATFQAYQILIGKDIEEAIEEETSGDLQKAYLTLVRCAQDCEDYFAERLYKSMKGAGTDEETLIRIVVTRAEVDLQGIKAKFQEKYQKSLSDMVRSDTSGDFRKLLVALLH
# Chain of UniProt P08758 (P08758 whole entry, looked up): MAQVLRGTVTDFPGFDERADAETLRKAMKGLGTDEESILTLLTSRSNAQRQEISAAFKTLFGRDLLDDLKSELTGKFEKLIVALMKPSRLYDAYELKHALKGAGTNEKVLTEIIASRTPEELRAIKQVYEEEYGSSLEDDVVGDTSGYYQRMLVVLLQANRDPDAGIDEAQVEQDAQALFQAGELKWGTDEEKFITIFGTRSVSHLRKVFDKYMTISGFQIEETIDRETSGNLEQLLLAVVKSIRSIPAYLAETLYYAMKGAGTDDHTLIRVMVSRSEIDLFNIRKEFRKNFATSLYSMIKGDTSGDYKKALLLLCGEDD
# Chain of UniProt Q9BT30 (Q9BT30 whole entry, looked up): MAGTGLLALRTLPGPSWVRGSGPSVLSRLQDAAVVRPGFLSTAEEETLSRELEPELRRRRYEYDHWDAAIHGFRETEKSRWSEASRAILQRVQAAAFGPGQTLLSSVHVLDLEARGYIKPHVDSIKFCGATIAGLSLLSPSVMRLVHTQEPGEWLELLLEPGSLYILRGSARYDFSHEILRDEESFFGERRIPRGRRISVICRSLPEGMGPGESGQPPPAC
# Chain of UniProt Q92685 (Q92685 whole entry, looked up): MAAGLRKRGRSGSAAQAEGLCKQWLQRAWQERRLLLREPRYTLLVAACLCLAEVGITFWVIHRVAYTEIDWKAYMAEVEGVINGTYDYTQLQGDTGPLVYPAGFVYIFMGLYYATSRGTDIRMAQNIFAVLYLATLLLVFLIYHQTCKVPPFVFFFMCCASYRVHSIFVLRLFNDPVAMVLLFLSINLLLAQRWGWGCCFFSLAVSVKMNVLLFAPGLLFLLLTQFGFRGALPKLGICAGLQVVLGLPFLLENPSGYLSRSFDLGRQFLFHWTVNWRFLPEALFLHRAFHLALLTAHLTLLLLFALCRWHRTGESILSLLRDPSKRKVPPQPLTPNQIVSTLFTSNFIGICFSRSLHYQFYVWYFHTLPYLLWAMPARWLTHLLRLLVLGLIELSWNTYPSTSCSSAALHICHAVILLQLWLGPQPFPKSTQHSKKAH
# Chain of UniProt Q3SXY8 (Q3SXY8 whole entry, looked up): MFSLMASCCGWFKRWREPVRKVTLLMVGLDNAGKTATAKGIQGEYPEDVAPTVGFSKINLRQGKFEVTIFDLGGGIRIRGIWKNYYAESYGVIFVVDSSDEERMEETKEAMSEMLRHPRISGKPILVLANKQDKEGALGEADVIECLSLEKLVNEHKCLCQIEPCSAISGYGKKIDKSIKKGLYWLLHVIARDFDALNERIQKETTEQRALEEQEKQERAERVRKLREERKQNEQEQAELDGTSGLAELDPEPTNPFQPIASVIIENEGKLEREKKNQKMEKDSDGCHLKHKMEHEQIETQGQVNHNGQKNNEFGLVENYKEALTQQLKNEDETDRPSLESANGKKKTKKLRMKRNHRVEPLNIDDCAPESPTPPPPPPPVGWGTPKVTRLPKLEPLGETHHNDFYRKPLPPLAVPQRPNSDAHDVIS
# Chain of UniProt P53396 (P53396 whole entry, looked up): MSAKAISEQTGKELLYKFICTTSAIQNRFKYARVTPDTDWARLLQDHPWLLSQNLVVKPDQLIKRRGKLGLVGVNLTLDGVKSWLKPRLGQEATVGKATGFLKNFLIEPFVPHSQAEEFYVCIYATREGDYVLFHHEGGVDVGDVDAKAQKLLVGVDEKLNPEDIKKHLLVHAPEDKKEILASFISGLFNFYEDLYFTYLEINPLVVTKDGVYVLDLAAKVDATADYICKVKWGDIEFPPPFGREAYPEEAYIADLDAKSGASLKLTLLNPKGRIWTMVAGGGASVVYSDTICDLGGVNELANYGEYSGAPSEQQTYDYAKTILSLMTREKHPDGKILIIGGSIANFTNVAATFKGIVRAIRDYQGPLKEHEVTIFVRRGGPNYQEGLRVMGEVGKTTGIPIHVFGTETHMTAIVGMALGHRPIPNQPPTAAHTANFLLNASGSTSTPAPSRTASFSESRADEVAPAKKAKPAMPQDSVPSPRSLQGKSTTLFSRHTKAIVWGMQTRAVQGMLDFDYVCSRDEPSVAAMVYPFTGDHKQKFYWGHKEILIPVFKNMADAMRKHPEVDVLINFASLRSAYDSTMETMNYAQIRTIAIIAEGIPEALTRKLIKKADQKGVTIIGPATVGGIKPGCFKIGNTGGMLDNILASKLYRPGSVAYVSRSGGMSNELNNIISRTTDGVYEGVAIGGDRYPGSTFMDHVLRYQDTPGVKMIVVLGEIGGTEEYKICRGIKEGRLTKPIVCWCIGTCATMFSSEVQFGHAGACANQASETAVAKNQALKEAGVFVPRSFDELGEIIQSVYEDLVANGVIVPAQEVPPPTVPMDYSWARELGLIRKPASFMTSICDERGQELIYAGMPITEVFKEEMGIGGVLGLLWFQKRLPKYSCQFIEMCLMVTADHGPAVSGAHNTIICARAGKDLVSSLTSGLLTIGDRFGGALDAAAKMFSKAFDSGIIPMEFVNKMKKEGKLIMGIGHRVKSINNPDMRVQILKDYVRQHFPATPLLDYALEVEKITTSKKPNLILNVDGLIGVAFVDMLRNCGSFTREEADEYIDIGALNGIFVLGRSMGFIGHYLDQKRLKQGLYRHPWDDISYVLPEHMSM
# Chain of UniProt Q99758 (Q99758 whole entry, looked up): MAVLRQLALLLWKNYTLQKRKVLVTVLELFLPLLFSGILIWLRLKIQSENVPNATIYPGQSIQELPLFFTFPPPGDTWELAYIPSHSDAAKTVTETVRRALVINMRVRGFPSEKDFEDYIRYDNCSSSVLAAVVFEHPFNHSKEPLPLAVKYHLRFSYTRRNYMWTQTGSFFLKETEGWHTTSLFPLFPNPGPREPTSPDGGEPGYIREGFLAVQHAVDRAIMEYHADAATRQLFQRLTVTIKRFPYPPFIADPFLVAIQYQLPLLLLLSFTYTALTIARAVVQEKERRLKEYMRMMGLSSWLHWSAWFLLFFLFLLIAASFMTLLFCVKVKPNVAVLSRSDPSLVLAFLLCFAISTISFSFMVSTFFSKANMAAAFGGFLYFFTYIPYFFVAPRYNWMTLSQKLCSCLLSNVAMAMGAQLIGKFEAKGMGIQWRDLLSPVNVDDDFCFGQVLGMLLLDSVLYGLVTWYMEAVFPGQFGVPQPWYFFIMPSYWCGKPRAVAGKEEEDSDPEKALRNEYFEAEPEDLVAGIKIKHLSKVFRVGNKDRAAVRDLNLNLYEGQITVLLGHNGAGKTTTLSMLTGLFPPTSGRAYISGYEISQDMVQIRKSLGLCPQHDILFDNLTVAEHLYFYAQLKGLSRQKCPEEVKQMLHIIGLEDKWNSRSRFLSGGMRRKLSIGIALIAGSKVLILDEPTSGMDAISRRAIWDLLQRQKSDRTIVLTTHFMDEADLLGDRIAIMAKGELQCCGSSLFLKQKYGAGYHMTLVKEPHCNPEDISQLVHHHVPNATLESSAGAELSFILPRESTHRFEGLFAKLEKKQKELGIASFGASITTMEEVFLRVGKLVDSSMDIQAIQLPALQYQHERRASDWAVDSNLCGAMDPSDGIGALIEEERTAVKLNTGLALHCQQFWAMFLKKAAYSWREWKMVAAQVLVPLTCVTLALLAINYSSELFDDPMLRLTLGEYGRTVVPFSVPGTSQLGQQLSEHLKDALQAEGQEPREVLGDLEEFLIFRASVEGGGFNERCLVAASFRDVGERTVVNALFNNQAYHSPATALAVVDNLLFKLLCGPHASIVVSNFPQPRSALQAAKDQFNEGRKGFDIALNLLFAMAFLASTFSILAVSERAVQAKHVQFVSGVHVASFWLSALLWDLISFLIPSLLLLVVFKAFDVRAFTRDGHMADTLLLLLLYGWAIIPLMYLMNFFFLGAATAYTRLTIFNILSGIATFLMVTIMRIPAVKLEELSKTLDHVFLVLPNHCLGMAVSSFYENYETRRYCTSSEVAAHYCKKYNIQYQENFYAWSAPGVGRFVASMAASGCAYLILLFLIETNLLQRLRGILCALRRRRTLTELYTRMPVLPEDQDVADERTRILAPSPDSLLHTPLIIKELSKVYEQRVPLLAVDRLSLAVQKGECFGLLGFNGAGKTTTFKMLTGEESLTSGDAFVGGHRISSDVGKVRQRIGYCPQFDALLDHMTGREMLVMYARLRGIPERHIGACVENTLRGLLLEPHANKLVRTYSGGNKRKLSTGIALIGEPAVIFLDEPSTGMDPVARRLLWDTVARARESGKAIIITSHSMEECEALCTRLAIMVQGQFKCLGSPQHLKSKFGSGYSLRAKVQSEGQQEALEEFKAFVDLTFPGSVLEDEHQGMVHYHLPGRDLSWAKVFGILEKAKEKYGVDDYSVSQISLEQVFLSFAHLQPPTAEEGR
# Chain of UniProt Q9P1F3 (Q9P1F3 whole entry, looked up): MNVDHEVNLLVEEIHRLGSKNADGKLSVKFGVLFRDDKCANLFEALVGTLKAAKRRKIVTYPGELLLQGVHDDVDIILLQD
# Chain of UniProt Q9Y303 (Q9Y303 whole entry, looked up): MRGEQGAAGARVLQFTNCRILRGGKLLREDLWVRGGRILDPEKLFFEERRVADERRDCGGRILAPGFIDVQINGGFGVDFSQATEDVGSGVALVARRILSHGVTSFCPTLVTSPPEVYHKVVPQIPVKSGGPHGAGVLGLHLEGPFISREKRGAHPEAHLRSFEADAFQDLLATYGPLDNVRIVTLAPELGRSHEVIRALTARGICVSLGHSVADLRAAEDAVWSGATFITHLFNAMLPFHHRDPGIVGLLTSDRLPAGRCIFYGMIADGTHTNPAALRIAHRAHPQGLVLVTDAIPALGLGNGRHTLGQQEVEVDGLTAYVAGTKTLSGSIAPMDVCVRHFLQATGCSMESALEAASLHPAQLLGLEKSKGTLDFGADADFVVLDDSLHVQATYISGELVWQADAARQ
row,Target,log2 fold change
1,ANKRD30B (UniProt Q9BXX2),-0.068
2,ANXA5 (UniProt P08758),-0.009
3,ANXA13 isoform 2 (UniProt P27216),-0.03
4,ABL1 isoform 2 (UniProt P00519),-0.094
5,ARMCX5 (UniProt Q6P1M9),0.04

# Compound: C[C@@H](Oc1cc(-c2cnn(C3CCNCC3)c2)cnc1N)c1c(Cl)ccc(F)c1Cl [crizotinib]
# Test: as above
# Procedure, shortened: as §1
row,Target,log2 fold change
1,AIMP2 isoform 2 (UniProt Q13155),-0.036
2,ALDH18A1 isoform 2 (UniProt P54886),0.127
3,ACIN1 (UniProt E7EQT4),-0.1
4,ANKRD40 (UniProt Q6AI12),-0.022
5,ABRACL (UniProt Q9P1F3),-0.105
6,ANKRD10 (UniProt Q9NXR5),0.017
7,ALDH3A1 (UniProt P30838),-0.134
8,ANXA2 (UniProt H0YL33),-0.048
9,ALG3 (UniProt Q92685),-0.057
10,AGPAT2 (UniProt O15120),-0.097
11,ADAM17 (UniProt P78536),0.051
12,ABCA3 (UniProt Q99758),-0.469 (active)
13,ARL13B (UniProt Q3SXY8),-0.075
14,ACYP2 (UniProt P14621),0.082
15,AGGF1 (UniProt Q8N302),-0.028
16,AMDHD2 (UniProt Q9Y303),-0.056
17,ACLY isoform 2 (UniProt P53396),0.078
18,ABCC5 (UniProt O15440),0.014
19,ANXA5 (UniProt P08758),0.046
20,ANXA13 isoform 2 (UniProt P27216),0.011
21,ALKBH7 (UniProt Q9BT30),-0.049

# Compound: C[C@H](C1=CC=C(C=C1)C(=O)NC2=C3C=CNC3=NC=C2)N
# Test: as above
# Procedure, shortened: as §1
row,Target,log2 fold change
1,ACIN1 (UniProt E7EQT4),-0.28 (active)
2,ANKRD40 (UniProt Q6AI12),-0.018
3,ABRACL (UniProt Q9P1F3),-0.053
4,ADD1 isoform 4 (UniProt P35611),-0.745 (active)
5,ANKRD10 (UniProt Q9NXR5),-0.032
6,ACVR1 (UniProt Q04771),0.103
7,ALDH3A1 (UniProt P30838),-0.721
8,ALKBH1 (UniProt Q13686),-0.016
9,ANP32E isoform 3 (UniProt Q9BTT0),-0.843 (active)
10,ANXA2 (UniProt H0YL33),0.284
11,"ACAT1, A0A5F9ZHJ0",-0.151
12,ALG3 (UniProt Q92685),-0.15
13,AGPAT2 (UniProt O15120),0.006
14,ALG13 isoform 2 (UniProt Q9NP73),0.054
15,ADAM17 (UniProt P78536),0.008
16,ABCA3 (UniProt Q99758),-0.156
17,ARL13B (UniProt Q3SXY8),0.4 (active)
18,ACYP2 (UniProt P14621),0.217
19,AGGF1 (UniProt Q8N302),-0.193
20,AMDHD2 (UniProt Q9Y303),0.052
21,ACLY isoform 2 (UniProt P53396),-0.423 (active)
22,ANKRD44 isoform 2 (UniProt Q8N8A2),-1.57 (active)
23,ABCC5 (UniProt O15440),-0.038
24,ANKRD30B (UniProt Q9BXX2),-0.558 (active)
25,AP3D1 isoform 2 (UniProt O14617),0.19
26,ANXA5 (UniProt P08758),0.059
27,ANXA13 isoform 2 (UniProt P27216),0.057
28,ABL1 isoform 2 (UniProt P00519),0.135
29,ALKBH7 (UniProt Q9BT30),0.289
30,ARMCX5 (UniProt Q6P1M9),-0.001
